The values that follow come from publication PMC4336329 (PLoS ONE, 2015).

The structures appear in SMILES notation. Out of some 310,000 compounds screened, about 2,200 (0.71%) showed an effect of 50% or more. Effects have a minus sign here. What follows is part of a selection rich in strong results, with near analogues and random picks from the rest.

Sequence of human ether-à-go-go-related gene (hERG) potassium channel (Q12809 whole entry, looked up): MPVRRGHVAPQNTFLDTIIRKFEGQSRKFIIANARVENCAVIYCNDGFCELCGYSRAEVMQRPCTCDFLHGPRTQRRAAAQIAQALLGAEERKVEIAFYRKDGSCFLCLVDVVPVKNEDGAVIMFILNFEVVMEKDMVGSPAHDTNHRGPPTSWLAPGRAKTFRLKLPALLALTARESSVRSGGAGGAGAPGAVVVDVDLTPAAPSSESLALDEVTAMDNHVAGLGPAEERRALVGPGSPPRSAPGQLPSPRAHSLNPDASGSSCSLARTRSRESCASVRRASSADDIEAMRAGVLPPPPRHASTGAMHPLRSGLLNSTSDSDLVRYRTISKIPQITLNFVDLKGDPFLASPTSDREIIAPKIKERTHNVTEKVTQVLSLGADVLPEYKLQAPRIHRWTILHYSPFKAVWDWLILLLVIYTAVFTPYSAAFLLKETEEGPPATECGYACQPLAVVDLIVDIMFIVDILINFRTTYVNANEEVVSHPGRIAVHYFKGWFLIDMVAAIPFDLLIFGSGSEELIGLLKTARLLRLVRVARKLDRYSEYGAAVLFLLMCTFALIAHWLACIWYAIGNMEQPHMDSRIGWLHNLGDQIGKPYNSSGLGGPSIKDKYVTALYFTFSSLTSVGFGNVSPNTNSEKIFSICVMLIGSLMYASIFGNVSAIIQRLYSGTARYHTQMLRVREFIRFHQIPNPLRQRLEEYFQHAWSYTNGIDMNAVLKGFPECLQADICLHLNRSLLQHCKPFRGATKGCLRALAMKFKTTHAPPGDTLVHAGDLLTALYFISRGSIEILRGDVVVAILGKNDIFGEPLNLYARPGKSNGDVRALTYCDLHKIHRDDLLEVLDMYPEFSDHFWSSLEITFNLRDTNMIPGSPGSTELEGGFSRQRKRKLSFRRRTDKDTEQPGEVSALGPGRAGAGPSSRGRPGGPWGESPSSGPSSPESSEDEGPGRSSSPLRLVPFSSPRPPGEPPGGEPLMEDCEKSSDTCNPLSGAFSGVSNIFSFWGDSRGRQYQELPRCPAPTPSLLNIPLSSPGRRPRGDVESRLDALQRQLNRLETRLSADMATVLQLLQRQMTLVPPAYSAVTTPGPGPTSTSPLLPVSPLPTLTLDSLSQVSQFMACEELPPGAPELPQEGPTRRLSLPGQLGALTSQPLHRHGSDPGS

The test concerns the target human ether-à-go-go-related gene (hERG) potassium channel (human, UniProt Q12809). Put plainly: primary screen, population patch clamp on CHO cells stably expressing hERG; higher = less effect of the substance.
For the compound `CCOC(=O)CC1Sc2ccccc2NC1=O` (stereo not drawn), the “hERG current change (%, negative = inhibition) at 1uM” value came to -7.75%.
Regarding `COc1ccc(N2CCN(C(=O)c3ccc(Br)cc3)CC2)c([N+](=O)[O-])c1`, the “hERG current change (%, negative = inhibition) at 1uM” value amounted to -30.1%.
The result for `O=C(NC1CC1)c1ccc(S(=O)(=O)NC2CCCCCC2)cc1` reads 2.1%.
The result for `COc1cc2[nH]c(=O)n(CCC(=O)NCCCN3CCN(c4ccccc4F)CC3)c(=O)c2cc1OC` reads 0.776%; that for `Cc1ccc(NC(=O)CN2C(=O)CCSc3ccc(S(=O)(=O)N4CCCC4)cc32)cc1`, 19%.
The result for `COc1cccc(CC2(CO)CCCN(Cc3ccc(OC)c(C)c3OC)C2)c1` (stereo not drawn) reads -80.2%; that for `CCCCN1C2CCCC1CC(NC(=O)c1cccc(OC)c1)C2` (stereo not drawn), -2.96%.
With `Cc1cccc(NC(=O)CN2CCN(C(=O)c3cccc(-n4cnnn4)c3)CC2)c1C`, the “hERG current change (%, negative = inhibition) at 1uM” value was -11.9%.
On to `CN(CCCNC(=O)C1CCC(=O)N1Cc1ccccc1Cl)c1ccccc1` (stereo not drawn), for which the “hERG current change (%, negative = inhibition) at 1uM” value is reported as 19.2%.
With `C#CCOCCOCCOCCNc1nc(N2CCN(C(=O)[C@H](Cc3ccc(O)cc3)n3cc([C@@H](N)C(C)CC)nn3)CC2)nc(N2CCN(C(=O)[C@H](CCCCN)n3cc([C@@H](N)CO)nn3)CC2)n1.Cl` (stereo partly drawn), the “hERG current change (%, negative = inhibition) at 1uM” value is recorded as 12.4%.
Consider `CCCN1C2CCCC1CC(NC(=S)Nc1cc(C)cc(C)c1)C2` (stereo not drawn), for which the “hERG current change (%, negative = inhibition) at 1uM” value is listed as -81.4%.
As to `CCOC(=O)c1ccc(Oc2nc(NC(C)(C)C)nc(N(C)C)n2)cc1`, the “hERG current change (%, negative = inhibition) at 1uM” value is 6.02%.
Take `N#Cc1ccccc1NC(=O)C1SC(=Nc2ccccc2)C(C(=O)Nc2ccc(Cl)cc2)=C1N` (stereo not drawn): the “hERG current change (%, negative = inhibition) at 1uM” value is given as 6.56%.
For `O=C(CNC(=O)/C(=C\c1ccc(F)cc1)NC(=O)c1ccccc1)OCc1ccccc1` the value was -69%.
For the compound `CCCN1Cc2cccc(C(N)=O)c2C1=O`, the “hERG current change (%, negative = inhibition) at 1uM” value stood at 3.15%.
As for `Cn1c(=O)[nH]c(=O)c2c1nc(SCCN1CCCCC1)n2Cc1ccccc1`, the “hERG current change (%, negative = inhibition) at 1uM” value is -81.6%.
For the compound `CCOC(=O)C1(CCOc2ccccc2)CCN(Cc2cnc(SC)nc2)CC1`, the “hERG current change (%, negative = inhibition) at 1uM” value came out at -28.4%.
As for `Cl.OC(COC(c1ccc(Cl)cc1)c1ccc(Cl)cc1)CN1CCc2ccccc2C1` (stereo not drawn), the “hERG current change (%, negative = inhibition) at 1uM” value was determined as -6.99%.
As to `Cc1csc(NC(=O)C2=NN(c3ccccc3)C(=O)CC2)n1`, the “hERG current change (%, negative = inhibition) at 1uM” value was 9.03%.
With `Cc1csc(NC(=O)CSc2nnc(-c3ccccn3)n2-c2ccc(C)c(C)c2)n1`, the “hERG current change (%, negative = inhibition) at 1uM” value is -57.4%.
The result for `CCc1ccc(NC(=O)C(=O)NCCN2CCN(S(C)(=O)=O)CC2)cc1` reads 18.2%; that for `O=C(/C=C/c1cccc(Br)c1)NC1CCN(Cc2ccccc2)CC1`, -27.7%.
Consider `Cc1cccc(OCC(=O)Nc2ccc3c(c2)nc(CN2CCCCC2)n3C)c1.Cl`, for which the “hERG current change (%, negative = inhibition) at 1uM” value is reported as -3.37%.
`CCOC(=O)c1c(NC(=O)C(NCCN(C)C)c2ccccc2)sc2c1CCCC2` (stereo not drawn): the “hERG current change (%, negative = inhibition) at 1uM” value was -77.2%.
For the compound `CCC(Cc1ccccc1)NS(=O)(=O)c1csc(C(N)=O)c1` (stereo not drawn), the “hERG current change (%, negative = inhibition) at 1uM” value amounted to 22.5%.
For the compound `Cl.OC(COc1ccccc1)CN1C2=NCCCN2c2ccccc21` (stereo not drawn), the “hERG current change (%, negative = inhibition) at 1uM” value is on record as -54.6%.
Turning to `Cc1cccc(N(CC(O)CN(C)C)S(=O)(=O)c2ccccc2)c1.Cl` (stereo not drawn), the “hERG current change (%, negative = inhibition) at 1uM” value is -50.1%.
Regarding `COc1ccc(S(=O)(=O)N(C)CC(=O)N2CCOCC2)cc1`, the “hERG current change (%, negative = inhibition) at 1uM” value was -2.22%.
`CSc1ccc(/C=C(/NC(=O)c2ccccc2)C(=O)NCCCn2ccnc2)cc1`: the “hERG current change (%, negative = inhibition) at 1uM” value was -15.6%.
`O=S(=O)(c1ccc(OCC(O)CN2CCC(Cc3ccccc3)CC2)cc1)N1CCOCC1` (stereo not drawn): the “hERG current change (%, negative = inhibition) at 1uM” value is on record as -10.3%.
The result for `Cc1ccc(S(=O)(=O)N2CCOC2CNC(=O)C(=O)NCCCc2ccccc2)cc1` (stereo not drawn) reads 5.36%; that for `Cc1[nH]nc2ncc(C(=O)c3cc(Cl)cc(Cl)c3O)cc12`, 10.1%; that for `CC(C)CCC(CCN1CCCC1)c1ccc2c(c1)OCO2.O=C(O)C(=O)O` (stereo not drawn), -83.3%.
With `Cn1cnnc1SCC(=O)OCN1C(=O)c2ccccc2C1=O`, the “hERG current change (%, negative = inhibition) at 1uM” value was 7.64%.
For `O=C(N/C(=C\c1ccccc1)C(=O)N1CCCCC1)c1ccc(Br)o1` the value was -0.538%.
Take `CCc1ccc(N2C(=O)NC(=O)C(CCc3ccncc3)(CCc3ccncc3)C2=O)cc1`: the “hERG current change (%, negative = inhibition) at 1uM” value worked out at -41.1%.
Regarding `N#Cc1cnn2c(-c3cccc(C(F)(F)F)c3)ccnc12`, the “hERG current change (%, negative = inhibition) at 1uM” value was determined as 1.86%.
Regarding `CCOc1cc(N2CCOCC2)c(OCC)cc1NC(=O)c1ccc(C)s1`, the “hERG current change (%, negative = inhibition) at 1uM” value is -1.15%.
The result for `CN(CC1CCCN(CCc2ccc(Cl)cc2)C1)C(=O)c1ccco1` (stereo not drawn) reads 11.1%; that for `CCOC(=O)C1CCN(C(=O)CSC2=NCCS2)CC1`, 8.93%.
The result for `Cc1ccc(S(=O)(=O)N2CCN(c3ccccc3)CC2)cc1C(=O)NC1CCCCC1` reads 10.8%; that for `O=C(Cn1cncc1-c1ccc([N+](=O)[O-])cc1)Nc1ccccc1F`, -0.387%.
